This passage reports Potency results from PubChem BioAssay AID602292 (National Center for Advancing Translational Sciences (NCATS), 2012).

The whole screen tested about 1,300 compounds, of which about 380 (29%) were called active. Inconclusive results (about 37%) are left out. Calls follow the shape of the dose curve; as a rule, active = well fitted inhibition curve with a large enough effect; inconclusive = small, poorly fitted or top-dose-only effect; inactive = flat fitted curve, though single readings scatter. This is one part of the list. Where a call stands in place of a potency, no number is given.
Potency is read from the fitted curve at half-maximal effect.

Chain of Thyrotropin receptor (Homo sapiens) (P16473 whole entry, looked up): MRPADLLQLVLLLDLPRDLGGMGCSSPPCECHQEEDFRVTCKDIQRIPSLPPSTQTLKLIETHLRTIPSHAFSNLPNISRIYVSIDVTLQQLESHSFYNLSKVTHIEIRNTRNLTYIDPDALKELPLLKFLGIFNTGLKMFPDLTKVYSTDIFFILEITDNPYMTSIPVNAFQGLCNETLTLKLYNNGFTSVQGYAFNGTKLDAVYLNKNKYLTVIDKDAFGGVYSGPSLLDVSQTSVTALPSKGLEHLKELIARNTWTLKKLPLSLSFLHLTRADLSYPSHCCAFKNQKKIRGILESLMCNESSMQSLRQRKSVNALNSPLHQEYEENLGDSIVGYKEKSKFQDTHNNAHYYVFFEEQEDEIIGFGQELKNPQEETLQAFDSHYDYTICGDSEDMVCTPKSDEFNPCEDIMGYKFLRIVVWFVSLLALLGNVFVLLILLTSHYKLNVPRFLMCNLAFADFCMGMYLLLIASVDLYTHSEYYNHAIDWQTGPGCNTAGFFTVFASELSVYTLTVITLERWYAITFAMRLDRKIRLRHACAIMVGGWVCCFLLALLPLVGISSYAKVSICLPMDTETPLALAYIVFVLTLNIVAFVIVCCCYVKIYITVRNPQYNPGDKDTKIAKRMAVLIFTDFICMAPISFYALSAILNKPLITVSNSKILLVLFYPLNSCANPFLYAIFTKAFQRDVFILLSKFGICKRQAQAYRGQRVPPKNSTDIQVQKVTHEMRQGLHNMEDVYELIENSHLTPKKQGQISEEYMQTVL

In the assay the target is Thyrotropin receptor (Homo sapiens) (UniProt P16473). As to the kind of experiment: qHTS for antagonists of the Thyroid Stimulation Hormone Receptor: Hit Validation in Primary Screen. Also: nearly all actives have a fitted effect of over 80% in size. The conditions noted are these: TSHR-expressing cells, cAMP antagonist mode; series mostly up to 58 µM. An outline of the steps:
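TSHR-expressing cells were pretreated with compound, then stimulated with TSH at EC80 (4nM final) for 2 hours at 37 deg C. Cellular cAMP measured by competitive HTRF (anti-cAMP cryptate, cAMP-d2) after 30 min at room temperature.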
A general note: qHTS replaces the single test concentration by a dilution series.
With `O=C(CSc1nnc(-c2ccncc2)n1Cc1ccco1)Nc1nc(-c2ccccc2)cs1`, the Potency is 21.3 µM (active).

For `O=C(CSc1ccc2nnc(CCNC(=O)c3ccccc3)n2n1)NCc1ccc(F)cc1`, the Potency entry was “inactive”.

As to `CC1CCCC(N2CCN(S(=O)(=O)c3ccccc3)CC2)C1` (configuration not stated), the Potency entry was “inactive”.

`O=C(CSc1ncnc2ccccc12)c1ccc2c(c1)OCCO2`: the Potency was 26.9 µM (active).

For the molecule `CCOC(=O)C1=C(C)Nc2ccccc2N=C1NC(=O)c1cc(C)on1`, the Potency entry is “inactive”.

For `O=C(Nc1ccccc1Cl)/C(Cl)=C(\Cl)S(=O)c1ccccc1` (configuration not stated), the Potency was 26.9 µM (active).

For `O=C(COc1ccc(Cl)cc1)Nc1nc(-c2cccs2)cs1`, the Potency is 23.9 µM (active).

Regarding `Cc1ccc(CCNC(=O)C2CC(c3cc(C(F)(F)F)cc(C(F)(F)F)c3)=NO2)cc1` (configuration not stated), the Potency entry was “inactive”.

As to `O=C1c2cccc3c(O)ccc(c23)C(=O)N1c1ccc(Cl)cc1`, the Potency is 30.1 µM (active).

In the case of `CCc1ccc(NS(=O)(=O)c2cc3[nH]c(=O)c(=O)[nH]c3cc2C)cc1`, the Potency result was “inactive”.

Regarding `COc1ccc(S(=O)(=O)NCCc2cn3nc(C)c(C)nc3n2)cc1F`, the Potency result was “inactive”.

For `COc1ccc(Nc2ccc([N+](=O)[O-])c3nonc23)c(OC)c1`, the Potency entry was “inactive”.

Consider `CCn1c(=S)sc2c(=O)n(CC(=O)Nc3ccccc3OC)c(C)nc21`, for which the Potency result was “inactive”.

With `CC(NC(=O)c1cc(=O)[nH]c2ccccc12)c1ccc(F)cc1F` (configuration not stated), the Potency result is “inactive”.

With `CC(C)N(Cc1ccccc1)C(=O)COC(=O)c1cnc(Cl)c(Cl)c1`, the Potency is 23.9 µM (active).

On to `O=C(COc1ccc(Cl)cc1)NCc1nnc(SCC(=O)NC2CCCCC2)o1`, for which the Potency entry is “inactive”.

Take `Nc1ccn(Cc2ccccc2F)n1`: the Potency result was “inactive”.

Take `CCOC(=O)Cc1csc(NC(=O)COc2ccc(N(C)S(=O)(=O)c3cccs3)cc2)n1`: the Potency was 23.9 µM (active).

As for `CC(=O)N1c2ccc(S(=O)(=O)N(C)CC(=O)N(C)Cc3ccccc3)cc2CC1C` (configuration not stated), the Potency result was “inactive”.

In the case of `CCCn1c(COc2ccccc2OC)nc2ccccc21`, the Potency result is “inactive”.

As to `CCCn1nnc(NC(=O)C(C)Oc2ccc(Cl)cc2Cl)n1` (configuration not stated), the Potency result was “inactive”.

As for `CS(=O)(=O)Cc1ccc(C(=O)Nc2cccc(-c3nc4ccccc4[nH]3)c2)cc1`, the Potency entry is “inactive”.

With `COc1ccc(CCNC2=C(Cl)C(=O)N(CCc3ccc(OC)c(OC)c3)C2=O)cc1OC`, the Potency was 21.3 µM (active).

With `COc1ccc(F)cc1CN1CCN(C(=O)CCC(=O)Nc2nnc(CC(C)C)s2)CC1`, the Potency entry was “inactive”.

For the molecule `COC(CNC(=O)c1ccc(Cn2c(=S)[nH]c3cc4c(cc3c2=O)OCO4)cc1)OC`, the Potency result was “inactive”.

On to `COc1cccc(CN(C)C(=O)c2ccc(OCC(=O)Nc3cccc(C(F)(F)F)c3)c(OC)c2)c1`, for which the Potency was 23.9 µM (active).

In the case of `COC(=O)Cc1c(C)[nH]n(-c2cc(Cl)cc(Cl)c2)c1=O`, the Potency result was “inactive”.

For `COc1ccc(NC(=O)/C(Cl)=C(/Cl)S(=O)Cc2ccc(Cl)cc2)cn1` (configuration not stated), the Potency is 30.1 µM (active).

For `C=CCOc1c(Cl)cc(CNc2ccc(N(C)C)cc2)cc1OC`, the Potency result is “inactive”.

Turning to `N#Cc1ccc(NC(=O)Nc2ccc(Cl)cc2)cc1`, the Potency is 7.57 µM (active).

`O=C(COC(=O)c1ccccc1C(=O)c1ccc(Cl)c([N+](=O)[O-])c1)NC1CCCCCC1`: the Potency was 23.9 µM (active).

As for `CCN(C(=O)CSc1nnc(CNc2cccc(OC)c2)n1C1CCCCC1)C1CCS(=O)(=O)C1` (configuration not stated), the Potency entry is “inactive”.

Take `O=C(Nc1nc(-c2cccs2)cs1)c1cccc(S(=O)(=O)N2CCCCCC2)c1`: the Potency entry was “inactive”.

Take `O=[N+]([O-])c1ccc(N=Nc2c(Cl)cc(O)cc2Cl)cc1`: the Potency is 1.51 µM (active).

Turning to `CCc1cc2c(NCc3ccccc3)nc(C)nc2s1`, the Potency is 23.9 µM (active).

On to `CCCn1nc([N+](=O)[O-])c(C(C#N)c2nc3ccccc3o2)c(Cl)c1=O` (configuration not stated), for which the Potency is 6.01 µM (active).

On to `CCOc1ccc(C2NC(=O)c3ccccc3O2)cc1OC` (configuration not stated), for which the Potency result is “inactive”.

On to `Cc1ccc(/C=N/n2c(COc3ccccc3)n[nH]c2=S)s1`, for which the Potency result is “inactive”.

Turning to `CCN(c1cccc(C)c1)S(=O)(=O)c1cn(CC(=O)OC)c2ccc([N+](=O)[O-])cc12`, the Potency entry was “inactive”.

For the molecule `Cc1nn(S(=O)(=O)c2ccc(F)cc2)c(C)c1S(=O)(=O)N1CCOCC1`, the Potency entry is “inactive”.

With `N#C/C(=N\Nc1cccc([N+](=O)[O-])c1)C(=O)c1ccc(Br)cc1`, the Potency is 15.1 µM (active).

As for `COc1ccc(NC(=O)CCC2CCCCC2)cc1S(=O)(=O)N1CCCCC1`, the Potency is 37.9 µM (active).

As to `Cc1cc(C)c(S(=O)(=O)c2c(C)cccc2C)c(Cl)n1`, the Potency was 23.9 µM (active).

For `C=CC(C)(C)c1c2occc2c(O)c2ccc(=O)oc12`, the Potency is 16.9 µM (active).

Take `CCCN1C(=O)c2ccc(C(=O)Nc3cc(C)ccc3O)cc2C1=O`: the Potency entry was “inactive”.

In the case of `COc1ccccc1C1CCN(c2cc(O)ccc2[N+](=O)[O-])CC1`, the Potency was 37.9 µM (active).

Take `O=C(NC(Nc1nc2ccc([N+](=O)[O-])cc2s1)(C(F)(F)F)C(F)(F)F)c1cccnc1`: the Potency was 7.57 µM (active).

`O=[N+]([O-])c1c(Nc2cccc(O)c2)cc(Cl)c2nonc12`: the Potency was 10.7 µM (active).

As for `CCOc1ccc(-n2c(SCC(=O)Nc3cc(C)on3)nc3c(c2=O)SCC3)cc1`, the Potency result was “inactive”.

Consider `S=C(Nc1ccc(Oc2ccccc2)cc1)NC1CCCCCC1`, for which the Potency is 12 µM (active).

For `Clc1ccc(CSc2nnc(CNc3cccc(Cl)c3)o2)cc1`, the Potency was 23.9 µM (active).

For `CC[n+]1ccc(/C=C/c2ccc(N(C)C)cc2)c2ccccc21`, the Potency was 26.9 µM (active).

`CCOc1ccc(CNC(=O)CCCn2nc(CC)n3c(cc4occc43)c2=O)cc1`: the Potency result is “inactive”.

On to `CN(C(=O)CN1C(=O)/C(=C/c2ccccc2Cl)SC1=S)C1CCS(=O)(=O)C1` (configuration not stated), for which the Potency result is “inactive”.

On to `CN1C(=O)/C(=C/c2ccc(OCc3ccccc3F)cc2)NC1=S`, for which the Potency result was “inactive”.

`Cc1ccc(CCNC(=O)CN2C(=O)COc3ccc(S(=O)(=O)N4CCC(C)CC4)cc32)cc1`: the Potency entry is “inactive”.

`CC(C)Cc1ccc(C(C)C(=O)Nc2nccs2)cc1` (configuration not stated): the Potency result is “inactive”.

For the molecule `Cc1[nH]n(-c2ccccc2)c(=O)c1N=Nc1c(O)cc(S(=O)(=O)N(C)C)c2ccccc12`, the Potency was 8.49 µM (active).

On to `O=[N+]([O-])c1c(NCCO)cc(Sc2nc3ccccc3s2)c2nonc12`, for which the Potency is 23.9 µM (active).

On to `O=c1[nH]c(C2CCN(S(=O)(=O)c3cccc(Cl)c3)CC2)nc2c1nnn2Cc1ccccc1`, for which the Potency result was “inactive”.

Turning to `CN1/C(=C/C(=O)c2nc(S(C)(=O)=O)ncc2Cl)C(C)(C)c2ccccc21`, the Potency is 21.3 µM (active).

Turning to `CCOC(=O)COc1ccc(Br)cc1/C=C/c1[nH]c(=O)[nH]c(=O)c1[N+](=O)[O-]`, the Potency was 23.9 µM (active).

Regarding `CCC(=O)OCCNc1cc(Sc2nc3ccccc3[nH]2)c2nonc2c1[N+](=O)[O-]`, the Potency was 23.9 µM (active).

Regarding `Cc1ccccc1CS(=O)(=O)c1nnc([C@H](Cc2ccccc2)NC(=O)OC(C)(C)C)o1`, the Potency is 37.9 µM (active).

With `CCN(c1ccc(OC)cc1)S(=O)(=O)c1cc(-c2cc(C)no2)ccc1C(C)C`, the Potency result was “inactive”.

Regarding `c1ccc2c(CSc3ncnc4nc[nH]c34)cccc2c1`, the Potency was 30.1 µM (active).

In the case of `CCOCCCNC(=O)C(NC(=O)c1ccc(=O)[nH]c1)c1ccc(Cl)cc1` (configuration not stated), the Potency result is “inactive”.

Regarding `Cn1c2c(c(=O)n(C)c1=O)C(C(F)(F)F)(C(F)(F)F)N=C(c1ccc(Cl)cc1)N2`, the Potency was 19 µM (active).

Consider `CCc1ccc(/C=C/C(=O)c2cc(Br)ccc(=O)c2O)cc1`, for which the Potency was 9.53 µM (active).

Regarding `O=C(N[C@H]1C/C=C\C(c2cccc(F)c2)N(Cc2ccccc2)C(=O)C1)OCC1c2ccccc2-c2ccccc21` (some centres not stated), the Potency entry is “inactive”.

Take `O=S(=O)(Nc1cccnc1)c1ccc(Br)c2ccccc12`: the Potency is 26.9 µM (active).

For the molecule `COc1ccc(NC(=O)Cc2nc3ccccc3[nH]2)cc1`, the Potency entry is “inactive”.

Take `CC(Oc1ccc(Cl)cc1Cl)c1nc(-c2ccc(NC(=O)c3cccnc3)cc2)no1` (configuration not stated): the Potency was 21.3 µM (active).

For the molecule `CCOc1ccnc2c1c(=O)n(Cc1cc(OC)cc(OC)c1)c(=O)n2C`, the Potency result was “inactive”.

With `Cc1ccnc(OC(C(=O)O)C(OCCc2ccccc2)(c2ccccc2)c2ccccc2)n1` (configuration not stated), the Potency result was “inactive”.

As for `CCSc1ncc(Cl)c(C(=O)Nc2ccccc2OC)n1`, the Potency result is “inactive”.

On to `CC(C)(C)OC(=O)N1CCC(CC2CC(c3cccc(Br)c3)=NO2)(C(=O)NCC2CCCCC2)CC1` (configuration not stated), for which the Potency entry was “inactive”.

Regarding `CCn1nc(C)cc1-c1nnc(Sc2ncc([N+](=O)[O-])s2)n1C`, the Potency was 15.1 µM (active).

In the case of `O=C(NCCc1ccccc1)c1cccnc1N1CCCCCC1`, the Potency result was “inactive”.

Take `Cc1ccc(NC(=O)Nc2ccc3c(c2)N(C)C(=O)CS3)cc1C`: the Potency is 30.1 µM (active).

For the molecule `Cc1ccccc1NC(=O)C1C2CCCCC21` (configuration not stated), the Potency entry is “inactive”.

Turning to `COc1cccc(OC)c1C(=O)Nc1ccc2c(c1)N(S(=O)(=O)c1cccs1)CCC2`, the Potency entry was “inactive”.

For the molecule `CC(=O)Oc1c(C)cc(Cl)cc1C(=O)Nc1ccc([N+](=O)[O-])cc1Cl`, the Potency is 0.478 µM (active).

Take `Fc1cccc(Cl)c1CNCc1cccnc1`: the Potency entry was “inactive”.

As to `O=c1cc(-c2ccccc2)nc2c(-c3ccccc3)c(C(F)(F)F)[nH]n12`, the Potency was 6.01 µM (active).

On to `Cc1c(Cl)sn(-c2ccc(Cl)cc2)c1=O`, for which the Potency was 26.9 µM (active).

Consider `Cc1ccc(S(=O)(=O)NCCNS(=O)(=O)c2ccc(C)cc2)cc1`, for which the Potency entry was “inactive”.

Consider `COc1ccc(NC(=O)CSc2nc3[nH]c(=O)[nH]c(=O)c3s2)cc1OC`, for which the Potency entry is “inactive”.

On to `CCCCNc1c(-c2cccc(-c3ccc(OC)cc3)c2)nc2ccc(C)cn12`, for which the Potency is 37.9 µM (active).

Consider `Cc1ccc(NC(=O)Nc2ccc3c(c2)OCO3)c(OC(F)F)c1`, for which the Potency entry was “inactive”.

On to `CC1CC1C(=O)N1CCN(S(=O)(=O)c2cc(C(F)(F)F)cc(C(F)(F)F)c2)CC1` (configuration not stated), for which the Potency was 30.1 µM (active).

Turning to `CC1=C(C(=O)N2CCCC(N3CCN(c4ccccc4C)CC3)C2)OCCO1` (configuration not stated), the Potency result is “inactive”.

For `C(=N\N1CCN(Cc2cccc3ccccc23)CC1)/c1cccnc1`, the Potency result was “inactive”.

Take `CCCCCc1c2c(cc(O)c1C(=O)O)OC(=O)c1c(cc(OC)cc1C(=O)CCCC)O2`: the Potency is 33.8 µM (active).

Regarding `CC(=O)c1ccc(N(C(=O)CNC(=O)c2ccco2)C(C(=O)NC2CCCC2)c2ccncc2)cc1` (configuration not stated), the Potency entry is “inactive”.

For the molecule `COc1cccc(CN(C)C(=O)c2ccc(Oc3ccccc3)cc2)c1OC`, the Potency was 37.9 µM (active).

In the case of `NS(=O)(=O)c1ccc(CCNC(=O)c2cc3ccccc3s2)cc1`, the Potency result was “inactive”.

With `COc1cccc(CNC(=O)CCCC(=O)NC(C)CCc2ccccc2)c1` (configuration not stated), the Potency result was “inactive”.

Regarding `CCc1cc(CNC(=O)CC2C(=O)NCCN2Cc2ccc(-c3ccccc3)cc2)on1` (configuration not stated), the Potency entry is “inactive”.

As for `Cc1cc(C)cc(N=C2NC(=O)CS2)c1`, the Potency result was “inactive”.

Consider `Cc1ccc(CNC(=O)CSc2nnc3c(n2)[nH]c2ccccc23)cc1`, for which the Potency entry is “inactive”.

Consider `Cc1ccc(S(=O)(=O)NC(=O)Nc2ccc(N(C)C)cc2)cc1`, for which the Potency is 30.1 µM (active).
